The campaign covered roughly 650,000 compounds. About 850 (0.13%) were called active. What follows is part of a selection rich in actives, with near analogues and random picks from the rest. Values without a mark were called inactive. Cut-off read from the data, not from the text of the source: active = normalized activity above about 1.9%; inactive = the rest.

This assay deals with F-box/WD repeat-containing protein 7 (Homo sapiens) (UniProt Q969H0). Kind of assay: FBW7 E3 ligase activators, primary screen, biochemical, AlphaScreen, human (AID 1259310).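 Note: purified mutant Fbw7 with reduced substrate affinity.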 As to conditions: AlphaScreen FBW7–phospho-cyclin E peptide binding, activator screen; at 26.1 µM; active compounds read high. On the technique in general: Alpha assays give light when donor and acceptor beads are brought close together.
F-box/WD repeat-containing protein 7 (Homo sapiens), sequence (Q969H0 whole entry, looked up): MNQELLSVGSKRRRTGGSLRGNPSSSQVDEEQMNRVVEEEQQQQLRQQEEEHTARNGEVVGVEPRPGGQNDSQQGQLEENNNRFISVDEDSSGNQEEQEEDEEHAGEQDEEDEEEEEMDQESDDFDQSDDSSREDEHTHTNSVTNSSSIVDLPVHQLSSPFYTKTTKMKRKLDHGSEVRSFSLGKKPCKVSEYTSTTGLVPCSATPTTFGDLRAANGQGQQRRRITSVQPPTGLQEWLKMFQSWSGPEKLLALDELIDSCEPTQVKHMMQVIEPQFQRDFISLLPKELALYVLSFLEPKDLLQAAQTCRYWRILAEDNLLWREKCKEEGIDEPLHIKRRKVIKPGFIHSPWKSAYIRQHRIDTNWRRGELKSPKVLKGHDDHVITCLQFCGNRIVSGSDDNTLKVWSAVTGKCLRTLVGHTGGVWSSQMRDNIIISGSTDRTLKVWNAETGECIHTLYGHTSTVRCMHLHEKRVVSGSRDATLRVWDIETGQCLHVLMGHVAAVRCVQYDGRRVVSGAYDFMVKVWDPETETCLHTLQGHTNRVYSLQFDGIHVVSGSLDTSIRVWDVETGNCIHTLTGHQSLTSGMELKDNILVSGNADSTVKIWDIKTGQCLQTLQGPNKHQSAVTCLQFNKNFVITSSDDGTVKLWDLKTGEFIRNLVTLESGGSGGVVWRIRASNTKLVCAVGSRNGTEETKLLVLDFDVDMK
`COC(=O)c1ccc2c(c1)N(Cc1c(C)noc1C)C(=O)C(F)(F)O2`: the normalized activity (activation) was 0.09%.
For `COc1ccc(SCC(=O)NNC(=S)Nc2ccccc2)cc1` the value was 2.07% (active); for `C[N+](C)(C)CCNC(=O)c1c(O)c2c([nH]c1=O)CCCC2`, 0.2%; for `CCSCCOC(=O)C1=C(C)NC2=C(C(=O)CC(c3ccccc3)C2)C1c1ccccc1` (stereo not given), 0.61%.
For `CCOC(=O)CC(C(C)C)N(Cc1ccc(F)cc1)C(=S)Nc1cccc(C)c1` (stereo not given) the value was 0.07%.
For `CCCCOc1ccc(/C=C/c2nc3ccccc3c(=O)n2-c2ccc(C)c(C)c2)cc1` the value was -0.23%; for `O=C(c1cnsc1)N1CCCC(c2ncncc2-c2ccncc2)C1` (stereo not given), 0.35%; for `Cc1cc(=O)oc2cc(OCC(=O)N/N=C/c3ccc4c(c3)OCO4)ccc12`, -0.03%.
As to `Cc1ccc(-c2nnc3ccc(SCC(N)=O)nn23)cc1`, the normalized activity (activation) is 0.47%.
The same measure for `O=C1NC(=O)C(=Cc2ccc(OC(=O)c3ccc(Cl)c(Cl)c3)cc2)C(=O)N1`: 0.22%; for `CCCc1nn(CC(=O)N(C)C)c(=O)c2cc3ccsc3n12`: 3.43% (active).
For `N/C(=N\OCc1cc2c(cc1Cl)OCO2)c1nonc1N` the value was 0.4%.
For `Cc1c(C(=O)N2CCCC2)sc2ncn(CC(=O)N3CCCC3)c(=O)c12` the value was 0.33%.
In the case of `CCOc1ccc(NC(C)C(=O)N/N=C/c2ccccc2O)cc1` (stereo not given), the normalized activity (activation) is -0.35%.
For `O=C1NC(=O)N(c2ccc(Br)cc2)C(=O)/C1=C\C=C\c1ccco1` the value was -0.18%; for `O=C(CNC(=O)OCc1ccccc1)Oc1ccc2c(-c3ccccc3)cc(=O)oc2c1`, -0.09%.
The same measure for `COc1ccc(C2(O)CC(C(F)(F)F)=NN2C(=O)CCc2ccccc2)cc1` (stereo not given): 0.67%; for `CCSCCOC(=O)C1=C(C)NC2=C(C(=O)CC(c3ccccc3)C2)C1c1ccc(OC)cc1OC` (stereo not given): 2.28% (active); for `CCOC(=O)CSc1nc2ccsc2c(=O)n1CCc1ccc(OC)c(OC)c1`: 0.46%.
For `CCOc1cc(OCC)cc(C(=O)Nc2cc3nn(-c4ccc(OC)cc4)nc3cc2C)c1`, the normalized activity (activation) was -0.15%.
For `O=C(CN1C(=O)c2cccc([N+](=O)[O-])c2C1=O)OCC(=O)c1ccc(Cl)cc1`, the normalized activity (activation) was -0.01%.
The same measure for `COCc1cc(C)nc(OCC(=O)c2ccccc2)c1C#N`: 0.04%; for `COCCNc1ncc(-c2cccs2)cn1`: 0.02%.
As for `NC(=O)c1ccccc1NC(=S)NC(=O)/C=C/c1cccc([N+](=O)[O-])c1`, the normalized activity (activation) is 0.01%.
For `Cc1c(CCC#N)c(-n2ccnc2)n2c(nc3ccccc32)c1C#N` the value was -0.21%; for `CCn1c(N2CCC(C(=O)NC3CCCCC3)CC2)nc2ccccc21`, 0.16%.
For `COc1cc(Cl)c(C)cc1NC(=O)CCNC(=O)Cn1cnc2sc3c(c2c1=O)CCCC3`, the normalized activity (activation) was -0.1%.
Take `CCOc1ccc(C(=O)Nc2cc3nn(-c4ccc(C)cc4)nc3cc2C)cc1[N+](=O)[O-]`: the normalized activity (activation) was 2.14% (active).
Turning to `O=C(CSC1=NS(=O)(=O)c2ccccc21)Nc1ccc(Br)cc1`, the normalized activity (activation) was -0.05%.
For `COc1ccc(C2=NN(c3ccccc3)C(c3ccc(F)cc3)C2)cc1` (stereo not given) the value was 0.58%; for `COc1ccc(OC)c(C2Nc3cccc4cccc(c34)N2)c1`, 0.03%; for `O=C(Nc1ccc(C(=O)Nc2nccs2)cc1)c1ccc2c(c1)C(=O)N(c1ccccc1-c1ccccc1)C2=O`, -0.08%.
The same measure for `O=C(Cc1cccs1)NCCS(=O)(=O)N1CCN(c2ccccn2)CC1`: 0.01%; for `CC(=O)Nc1ccc(Nc2nc(Nc3ccncn3)nc3c2ncn3-c2ccsc2)cc1`: 0.77%.
For `COC(=O)CSC1=C(C#N)C(c2ccccc2Cl)C(C(=O)Nc2ccccc2OC)=C(C)N1` (stereo not given) the value was -0.06%; for `COc1cc(CNc2nccn3c(-c4ccc(F)cc4)cnc23)cc(OC)c1OC`, 1.85% (active).
Turning to `Cc1ccccc1CNC(=O)c1ccccc1I`, the normalized activity (activation) is 0.92%.
The same measure for `CCCCNc1ncc2c(n1)c(=O)c(C#N)c1[nH]c3ccccc3c(=O)n12`: 2.15% (active); for `COCCNC(=O)/C(C#N)=C/c1ccc(N2CCOCC2)cc1`: 0.46%.
For `Cc1ccc(-c2csc(/C(C#N)=C/c3ccccc3[N+](=O)[O-])n2)cc1` the value was -0.09%.
For `CC1CCCN(S(=O)(=O)c2cccc3cccnc23)C1` (stereo not given) the value was -0.09%.
Consider `CCCCSc1nnc2c(n1)OC(c1ccc(N(C)C)cc1)Nc1ccccc1-2` (stereo not given), for which the normalized activity (activation) was 0.3%.
For `Cc1ccc(CN2CCN(CC(=O)NCc3ccccn3)C2=O)cc1` the value was -0.27%; for `CCC(c1nnnn1C1CCCC1)N1CCN(C(=O)c2ccco2)CC1` (stereo not given), -0.16%.
The same measure for `O=C1CCCC2=C1C(c1cccnc1)Nc1ccc3ncccc3c12` (stereo not given): -0.33%.
The same measure for `c1cncc(-c2ncc(-c3ccncn3)c(-c3cccnc3)n2)c1`: 0.02%.
For `CC(C)NCC(=O)N(c1ccccc1)N1CCOCC1`, the normalized activity (activation) was 0.19%.
On to `COc1ccc(N=C2CCC(O)=C2C(C)=O)cc1`, for which the normalized activity (activation) was 0.05%.
The same measure for `CCOc1ccc2c(=O)c(Oc3ccccc3)c(C(F)(F)F)oc2c1C`: 0.9%; for `Cc1ccc(Oc2ccc(N(C)C(=O)Nc3ccc(Cl)cc3)cc2)nn1`: 0.86%.
For `O=C(CN(c1ccccc1)S(=O)(=O)c1ccccc1[N+](=O)[O-])N/N=C/c1ccco1` the value was 2.75% (active); for `O=C(Nc1ccccc1[N+](=O)[O-])c1cc(S(=O)(=O)Nc2cccc(F)c2)ccc1Cl`, -0.02%; for `CN(C)CCN(C)c1nc(C2COc3ccc(C(N)=O)cc3C2)nc2ccc(-c3cn[nH]c3)cc12` (stereo not given), 1.23%.
On to `C[C@@H](c1ccccc1)n1c(=O)[nH]c2ncc(-c3ccc(C(=O)N4CCN(C)CC4)cc3)nc21`, for which the normalized activity (activation) is -0.33%.
The same measure for `CN(C)c1ccccc1C(=O)c1ccccc1`: 2.06% (active); for `Cc1ccc2c(c1)N(CC(=O)NC1CC1)C(=O)CO2`: -0.26%; for `Cc1cc(C(=O)N2CCC(c3[nH]ncc3-c3ccncc3)CC2)c(C)[nH]1`: 0.63%.
Consider `CCC(c1nnnn1CCC(C)C)N1CCN(c2ccccc2)CC1` (stereo not given), for which the normalized activity (activation) was 0.24%.
The same measure for `COc1ccc(C2Nc3cccc4cccc(c34)N2)c(OC)c1OC`: 0.39%; for `O=C(NCCc1cccnc1)c1ccc2c(c1)CC(c1nc3ccc(-c4cn[nH]c4)cc3c(=O)[nH]1)CO2` (stereo not given): 3.03% (active); for `CCOC(=O)C1=C(C)NC(=S)NC1c1cc(OC)ccc1O` (stereo not given): 0.11%.
As for `CCN(CC)C(=O)Cn1ncn2c(cc3ccsc32)c1=O`, the normalized activity (activation) is -0.03%.
In the case of `c1cnc(Sc2nnc3ccccn23)nc1`, the normalized activity (activation) is 0.1%.
For `CCN1C(=O)c2cccc3c(NC(=O)C4CCCN4S(=O)(=O)c4ccc(OC)cc4)ccc1c23` (stereo not given) the value was -0.03%.
For `O=C(Nc1ccc(I)cc1)OCCCc1ccccc1` the value was 0.21%; for `Cc1cc(C)c2nc(N=C(N)N)nc(C)c2c1`, 1.86% (active).
The same measure for `O=C1C2C3c4ccccc4C(c4ccccc43)C2C(=O)N1CCCCO` (stereo not given): 0.04%; for `CC(=O)N(Cc1cc2cc(C)cc(C)c2[nH]c1=O)CC1CCCO1` (stereo not given): 0.12%.
Turning to `O=C(CCCOc1ccc(Cl)cc1Cl)N1CCCC1`, the normalized activity (activation) is 0.05%.
For `COCCCN1C(=O)C2C(C(=O)Nc3cccc(C)c3)C3C=CC2(O3)C1C(=O)NC1CCCC(C)C1C` (stereo not given) the value was 0.2%; for `CCCCOC(=O)c1cccc(NC(=O)CN2C(=O)c3ccccc3C2=O)c1`, 0.09%.
The same measure for `O=C(Nc1ccc(N2CCOCC2)cc1)c1cccc(-n2nccc2NC(=O)C2CC2)c1`: 0.06%; for `Oc1ccccc1-c1nc(-c2cccc(C(F)(F)F)c2)c(-c2ccccc2)[nH]1`: 0.23%.
For `COc1cccc(NC(=O)Nc2ccc(-c3cn4c(C)c(C)nnc4n3)cc2)c1` the value was 1.87% (active); for `CCOc1ccc2nc(N3CCC(NCCc4nc(C)c5c(n4)CCC5)CC3)nc(C)c2c1`, 0.33%.
Take `CC(=O)Nc1ccc(Nc2nc(Nc3cnccn3)nc3c2ncn3-c2ccccc2)cc1`: the normalized activity (activation) is 2.09% (active).
For the molecule `C[C@@H](c1ccccc1)n1c(=O)[nH]c2ncc(-c3ccccc3)nc21`, the normalized activity (activation) was 0.05%.
As for `COc1cccc(NC(=O)CSc2ccc(Br)cc2)c1`, the normalized activity (activation) was 0.07%.
The same measure for `Cc1nc2c(C(=O)N3CCCC3)cnn2c(C)c1Cc1ccccc1Cl`: -0.09%; for `C=CCn1c(=NC(=O)c2ccccc2[N+](=O)[O-])sc2cc(S(N)(=O)=O)ccc21`: 0%.
The same measure for `O=C(c1nc2ccccc2s1)N1CCN(c2nc3ccccc3s2)CC1`: 0.01%; for `CCCC(c1nnnn1C(C)(C)C)N1CCN(Cc2ccccc2)CC1` (stereo not given): 0.01%.
On to `CC[N+](C)(CC)CCNC(=O)c1c(O)c2ccccc2[nH]c1=O`, for which the normalized activity (activation) is 0.07%.
The same measure for `CCOC(=O)N1CCC(NC(=O)CC2C(=O)NCCN2Cc2ccoc2)CC1` (stereo not given): 0.27%; for `O=C(NCc1nnc2n1CCN(Cc1c(F)cccc1Cl)CC2)c1ccccc1`: -0.02%.

(Values after PubChem BioAssay AID1259310 (The Scripps Research Institute Molecular Screening Center, 2017).)
